This is an account of results in PubChem BioAssay (NCI).

Where “and” joins values, the source holds several entries; their conditions need not be identical. Identical values can stand only once. This is part of a sample that, as a whole, favours compounds with a hit. Of some 83,000 tested, about 20% had one in any assay.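 The endpoint reported here, percent growth, reads 100 for growth as untreated, 0 for no net growth and -100 for all cells dead.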 Values without a mark were called inactive. Calls of active or inactive are those of the source. How the source made its calls: active means growth percent below 10; inactive means the rest.

In this test the test system is HL-60(TB) leukemia. The experiment in a line: NCI-60 one-dose screen, 48 h (100 = growth as untreated, 0 = no growth, -100 = all killed). Particulars: 10 µM unless noted.
With `COc1ccc(NC(=O)CSc2nc(C)c(C(C)=O)n2-c2ccc(Cl)cc2)cc1`, the growth was 103%.
On to `COc1ccc2c(c1)NC1=C(C(=O)OC1)C2c1cc(OC)c2c(c1)OCO2` (centres undefined), for which the growth is 0.722% (active).
For `COc1cccc(C(=O)N(c2ccc(F)c(F)c2)C(C(=O)NC(C)(C)C)c2cc3c(C)cc(C)cc3nc2Cl)c1` (centres undefined) the value was 63.3%; for `CCC1=C[C@@H]2CN(C1)Cc1c([nH]c3ccccc13)[C@@](C(=O)OC)(c1cc3c(cc1OC)N(C=O)[C@H]1[C@@](O)(C(=O)OC)[C@H](OC(C)=O)[C@]4(CC)[C@@H]5C[C@@H]5CN5CC[C@]31[C@@H]54)C2`, -19.4% (active); for `CN(C)C/C=C/C(=O)Nc1cc2c(Nc3ccc(F)c(Cl)c3)ncnc2cc1O[C@H]1CCOC1`, -44.7% (active).
As for `Cn1cnc2c(N3CCN(C(=O)OCc4ccc5c(Cl)cc(Cl)c(O)c5n4)CC3)nc(Cl)nc21`, the growth was 66%.
For `CC(=O)c1ccc2c(c1)c1ccccc1n2C` the value was 84.1%.
For `Nc1c(C(=O)Nc2ccncc2)sc2nc3c(cc12)CCCCCC3` the value was 67.1%; for `CC(C)OC(=O)Nn1cnc2ccccc21`, 96.5%.
`COc1cc(/C=C/C(=O)c2ccc(O)c(CN3CCN(c4cc5c(cc4F)c(=O)c(C(=O)O)cn5C4CC4)CC3)c2)cc(OC)c1OC`: the growth was 7.35% (active).
In the case of `CCN(CC)CCNC(=O)c1cn2ncnc(Oc3ccc(NC(=O)Nc4ccc(Cl)c(C(F)(F)F)c4)c(F)c3)c2c1C`, the growth is -45% (active).
For `COc1ccc(-c2cc(-c3cc(OC)ccc3OC)[nH]c(=O)c2C#N)cc1` the value was 18.1%; for `CNCc1cccc2c1OCCOCCOCCN(CCN1CCOCC1)S(=O)(=O)c1ccc(cc1)-c1cnc(N)c(n1)C(=O)N2`, -23.5% (active); for `C=C(CN1CCc2c([nH]c3ccccc23)C1)c1ccc(C(=O)Nc2ccon2)cc1`, 99%.
Consider `O=C(CNc1c(Cl)cccc1Cl)Nc1ccc(-c2nc3ccccc3s2)cc1`, for which the growth is 70.7%.
As to `CCOC(=O)c1cc(C(=O)c2cc(OC)c(OC)c(OC)c2)n2ncc3ccccc3c12`, the growth is 28.7%.
As to `Cc1ccc2cccc(Oc3ccc(Nc4ncnc5onc(-c6ccccc6)c45)cc3)c2n1`, the growth was 94.9%.
Regarding `C[C@H](CCC(=O)O)[C@H]1CC[C@H]2[C@@H]3CC[C@@H]4/C(=C\c5ccco5)C(=O)/C(=C\c5ccco5)C[C@]4(C)[C@H]3CC[C@]12C`, the growth was 29.9%.
With `O=C(CCl)Nc1ccccc1SCc1cc(Cl)cc2c1OCOC2`, the growth was 49.4%.
With `COc1ccc(NC(=O)c2cc3ccccc3nc2Nc2cc(OC)c(OC)c(OC)c2)cc1`, the growth is 67.3%.
Consider `COc1cc(/C=C/C(=O)c2c(C)nc3ccccc3c2/C=C/c2ccccc2)cc(OC)c1OC`, for which the growth was -6.84% (active).
With `C=C1c2nc3ccccc3n2C=C(c2ccc(OC)cc2)N1Cc1ccccc1`, the growth was 80%.
Next, `C=C1CCC2C(C)(CO)C(O)CCC2(C)C1CC(NCc1ccccc1)C1=CCOC1=O` (centres undefined): 111%; `CCOC(=O)Nc1ccc2c(c1)/C(=N\NC(N)=S)c1ccccc1-2`: 55.4% and 78.8%; `O=C1/C(=C/c2ccccc2)SC(=S)N1CCc1ccc(O)cc1`: 94.9%.
Next, `COc1ccc(OC)c(/C=C2\Oc3cc(OCCN4CCC(Cc5ccccc5)CC4)ccc3C2=O)c1`: 98.2%.
With `Cc1nn(-c2ccc(Cl)cc2)c2ncnc(N/N=C/c3ccccc3O)c12`, the growth was -4.93% (active) and 1.67% (active).
Next, `CC(C)(C)NC(=O)C(OC(=O)C1CCc2cc(F)ccc2O1)c1ccccc1Cl` (centres undefined): 103%.
Next, `COc1c(N)c2c(c([N+](=O)[O-])c1OC)C(=O)OC2`: 95.3%; `Cc1ccc(-c2nc3nc(-c4ccc(F)cc4)nc(N4CCNCC4)c3o2)cc1`: -69.1% (active).
Next, `O=C1OC(=O)C2C1CC=CC2c1ccccc1` (centres undefined): 69.1%; `O=C(Nc1ccc(C2=NCCCN2)cc1)Nc1ccc(C2=NCCCN2)cc1`: 87.4%; `Cc1ccc(NC(=O)Nc2ccc(Nc3ncnc4sc5c(c34)CCOC5)cc2)cc1Cl`: 108%.
Take `CCOC(=O)c1c(/C=C/C(=O)O)nc2ccccc2c1/C=C/c1ccccc1`: the growth was 8.28% (active).
For `C=C1C(=O)O[C@H]2[C@H]1CC/C(COC(=O)NCc1cc[nH]c1)=C\CC[C@@]1(C)O[C@@H]21` the value was -6.94% (active).
Next, `Oc1cccc(-c2nc3sccn3c2-c2ccncn2)c1`: 99.2%.
For `Oc1ccc(-c2cnc(-c3ccccc3)[nH]2)c(O)c1` the value was 101%; for `Cc1ccc(Sc2nnc(/N=C3\C(=O)Nc4ccccc43)s2)cc1`, 95.9%; for `COc1ccc(-c2csc(NC(=O)c3ccc(Cc4n[nH]c(=O)c5cccnc45)cc3)n2)cc1`, 104%.
